Structures can show the parent of a compound that is named as a salt. ± gives the standard deviation of the averaged measurements.
Experiments:
[1] = tested on: Saccharomyces cerevisiae BY4741 SeMeCo community; assay: mean cell size (pixel area) (pixels); higher = larger cells; conditions: 10 µM; 24 h; SM minimal medium
Procedure, shortened: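 In this assay, mean cell pixel area per well was obtained from automated confocal images of paraformaldehyde-fixed yeast analysed in Harmony. The cells were a Saccharomyces cerevisiae BY4741 community with four plasmids, each complementing one auxotrophy and carrying a fluorescent marker, grown for 24 h in SM medium with drug at a final 10 µM in 384-well plates. Values are averaged across 3 replicates. Same SeMeCo high-content imaging drug screen: Selleck FDA-approved drugs at 10 µM, 24 h in SM medium, 384-well plates, 3 replicates.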

[2] = tested on: Saccharomyces cerevisiae BY4741 SeMeCo community; assay: z-score of prototroph abundance vs DMSO median; higher = larger share of this subpopulation than in DMSO controls; conditions: 10 µM; 24 h; SM minimal medium; subpopulation (auxotrophy): Prototroph
Procedure, shortened: (§1)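 Cells of a Saccharomyces cerevisiae BY4741 community, carrying four plasmids that each restored one auxotrophy and encoded a distinct fluorescent protein, were pre-grown overnight to OD600 1.0 and diluted to 0.3. A 70 µl volume was added to 384-well plates acoustically predosed with library drugs (10 µM final) and grown 24 h in minimal SM medium. After paraformaldehyde fixation, automated confocal microscopy was used, with single-auxotroph fluorescent strains for thresholds and autofluorescence correction. The abundance of each subpopulation was scored as a z-score against the vehicle-well median.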

[3] = tested on: Saccharomyces cerevisiae BY4741 SeMeCo community; assay: z-score of subpopulation abundance vs DMSO median, subpopulation auxotrophic for M; higher = larger share of this subpopulation than in DMSO controls; conditions: 10 µM; 24 h; SM minimal medium; subpopulation (auxotrophy): M
Procedure, shortened: as §1

[4] = tested on: Saccharomyces cerevisiae BY4741 SeMeCo community; assay: z-score of subpopulation abundance vs DMSO median, subpopulation auxotrophic for L; higher = larger share of this subpopulation than in DMSO controls; conditions: 10 µM; 24 h; SM minimal medium; subpopulation (auxotrophy): L
Procedure, shortened: as §1

[5] = tested on: Saccharomyces cerevisiae BY4741 SeMeCo community; assay: z-score of subpopulation abundance vs DMSO median, subpopulation auxotrophic for U; higher = larger share of this subpopulation than in DMSO controls; conditions: 10 µM; 24 h; SM minimal medium; subpopulation (auxotrophy): U
Procedure, shortened: as §1

[6] = tested on: Saccharomyces cerevisiae BY4741 SeMeCo community; assay: z-score of subpopulation abundance vs DMSO median, subpopulation auxotrophic for H; higher = larger share of this subpopulation than in DMSO controls; conditions: 10 µM; 24 h; SM minimal medium; subpopulation (auxotrophy): H
Procedure, shortened: as §1

[7] = tested on: Saccharomyces cerevisiae BY4741 SeMeCo community; assay: z-score of subpopulation abundance vs DMSO median, subpopulation auxotrophic for HM; higher = larger share of this subpopulation than in DMSO controls; conditions: 10 µM; 24 h; SM minimal medium; subpopulation (auxotrophy): HM
Procedure, shortened: as §1

[8] = tested on: Saccharomyces cerevisiae BY4741 SeMeCo community; assay: z-score of subpopulation abundance vs DMSO median, subpopulation auxotrophic for HU; higher = larger share of this subpopulation than in DMSO controls; conditions: 10 µM; 24 h; SM minimal medium; subpopulation (auxotrophy): HU
Procedure, shortened: as §1

[9] = tested on: Saccharomyces cerevisiae BY4741 SeMeCo community; assay: z-score of subpopulation abundance vs DMSO median, subpopulation auxotrophic for UM; higher = larger share of this subpopulation than in DMSO controls; conditions: 10 µM; 24 h; SM minimal medium; subpopulation (auxotrophy): UM
Procedure, shortened: as §1

[10] = tested on: Saccharomyces cerevisiae BY4741 SeMeCo community; assay: z-score of subpopulation abundance vs DMSO median, subpopulation auxotrophic for HL; higher = larger share of this subpopulation than in DMSO controls; conditions: 10 µM; 24 h; SM minimal medium; subpopulation (auxotrophy): HL
Procedure, shortened: as §1

[11] = tested on: Saccharomyces cerevisiae BY4741 SeMeCo community; assay: z-score of subpopulation abundance vs DMSO median, subpopulation auxotrophic for HLU; higher = larger share of this subpopulation than in DMSO controls; conditions: 10 µM; 24 h; SM minimal medium; subpopulation (auxotrophy): HLU
Procedure, shortened: as §1

[12] = tested on: Saccharomyces cerevisiae BY4741 SeMeCo community; assay: z-score of subpopulation abundance vs DMSO median, subpopulation auxotrophic for HLM; higher = larger share of this subpopulation than in DMSO controls; conditions: 10 µM; 24 h; SM minimal medium; subpopulation (auxotrophy): HLM
Procedure, shortened: as §1

[13] = tested on: Saccharomyces cerevisiae BY4741 SeMeCo community; assay: z-score of subpopulation abundance vs DMSO median, subpopulation auxotrophic for HUM; higher = larger share of this subpopulation than in DMSO controls; conditions: 10 µM; 24 h; SM minimal medium; subpopulation (auxotrophy): HUM
Procedure, shortened: as §1

[14] = tested on: Saccharomyces cerevisiae BY4741 SeMeCo community; assay: z-score of subpopulation abundance vs DMSO median, subpopulation auxotrophic for LUM; higher = larger share of this subpopulation than in DMSO controls; conditions: 10 µM; 24 h; SM minimal medium; subpopulation (auxotrophy): LUM
Procedure, shortened: as §1

[15] = tested on: Saccharomyces cerevisiae BY4741 SeMeCo community; assay: z-score of subpopulation abundance vs DMSO median, subpopulation auxotrophic for HLUM; higher = larger share of this subpopulation than in DMSO controls; conditions: 10 µM; 24 h; SM minimal medium; subpopulation (auxotrophy): HLUM
Procedure, shortened: as §1

[16] = tested on: Saccharomyces cerevisiae BY4741 SeMeCo community; assay: z-score of subpopulation abundance vs DMSO median, subpopulation auxotrophic for LM; higher = larger share of this subpopulation than in DMSO controls; conditions: 10 µM; 24 h; SM minimal medium; subpopulation (auxotrophy): LM
Procedure, shortened: as §1

Structure (SMILES)	mean cell size [1]	z-score of prototroph abundance [2]	z-score of subpopulation abundance [3]	z-score of subpopulation abundance [4]	z-score of subpopulation abundance [5]	z-score of subpopulation abundance [6]	z-score of subpopulation abundance [7]	z-score of subpopulation abundance [8]	z-score of subpopulation abundance [9]	z-score of subpopulation abundance [10]	z-score of subpopulation abundance [11]	z-score of subpopulation abundance [12]	z-score of subpopulation abundance [13]	z-score of subpopulation abundance [14]	z-score of subpopulation abundance [15]	z-score of subpopulation abundance [16]
CC[C@@H]1/C=C(\C)C[C@H](C)C[C@H](OC)[C@H]2O[C@@](O)(C(=O)C(=O)N3CCCC[C@H]3C(=O)O[C@H](/C(C)=C/[C@@H]3CC[C@@H](O)[C@H](OC)C3)[C@H](C)[C@@H](O)CC1=O)[C@H](C)C[C@@H]2OC [Ascomycin (FK520)]	11.8 ± 0.18	-1.94	1.34	0.1	-0.06	1.96	1.4	1.75	0.63	2.56	2.5	1.57	2.57	2.23	–	–
CO/N=C(\C(=O)N[C@@H]1C(=O)N2C(C(=O)[O-])=C(C[N+]3(C)CCCC3)CS[C@H]12)c1csc(N)n1 [Cefepime Dihydrochloride Monohydrate]	12.4 ± 0.19	-0.67	0.62	0.49	-0.42	–	1.14	-0.45	0.07	0.83	0.65	0.34	0.6	1.06	0.19	–
CC(=O)OCC(CCn1cnc2cnc(N)nc21)COC(C)=O [Famciclovir]	12.6 ± 0.22	0.55	-0.23	0.46	-0.77	0.1	0.41	–	-0.68	0.32	-0.67	1.57	–	-0.18	–	-0.17
CN1CCN(CCCN2c3ccccc3Sc3ccc(Cl)cc32)CC1 [Prochlorperazine dimaleate salt]	–	-0.98	0.75	0.41	-0.36	1.05	1.58	0.89	0.65	0.69	0.49	0.12	1.51	1.88	–	0.75
CO/N=C(\C(=O)N[C@@H]1C(=O)N2C(C(=O)[O-])=C(C[n+]3cccc4c3CCC4)CS[C@H]12)c1csc(N)n1 [Cefpirome sulfate]	12.5 ± 0.22	-0.2	0.51	1.19	-0.71	–	0.31	-0.75	0.21	-0.18	-0.14	-0.14	–	0.18	0.23	0.27
CO/N=C(\C(=O)N[C@@H]1C(=O)N2C(C(=O)O)=C(COC(C)=O)CS[C@H]12)c1csc(N)n1 [Cefotaxime sodium]	12.36 ± 0.028	-0.43	0.24	-0.14	1.03	-0.66	-0.37	-0.11	0.17	-0.46	0.33	–	-0.16	0.05	0.47	1.08
CN(Cc1cnc2nc(N)nc(N)c2n1)c1ccc(C(=O)N[C@@H](CCC(=O)O)C(=O)O)cc1 [Methotrexate]	15.5 ± 0.33	-1.88	-4.24	-0.82	-2.91	8.39	–	–	-4.22	6.68	4.61	8.99	0	0.73	6.15	–
O=C(O)c1cc(/N=N/c2ccc(O)c(C(=O)O)c2)ccc1O [Olsalazine Sodium]	12.63 ± 0.099	1.33	-0.62	-0.47	-0.08	-0.62	–	-0.74	-1.01	-0.76	-1.31	-1.25	-0.73	-0.7	–	-0.58

— the supplement of paper PMC8975748
